High-throughput results as filed in PubChem BioAssay.
Shown are actives, neighbours in structure and some others; about 1.4% of the full set was active somewhere.
p53 reactivator: mutant p53 re-activation in reporter cells; H1299 p53-A138V BP100-luciferase reporter, luminescence, 24 h; Potency, µM (highest dose often 92.2 µM), hits mostly activators; 320,000 tested, 0.063% active; also: nearly all actives have a fitted effect of over 45% in size
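p53-null H1299 cells stably carrying temperature-sensitive p53-A138V and a BP100-luciferase reporter were pinned with compounds (4-point, 1:5 series) and held 24 hrs at 37 deg C. Luminescence was read 10 min after detection reagent.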
IL2 activator: activates IL-2 in a cell-based reporter assay | AID 652025 | 360,000 tested, 0.065% active | activation, % (series mostly up to about 46 µM) | IL-2 activation reporter assay, cell-based qHTS; stimulated with anti-CD3/CD4/CD28 beads; in transgenic mouse T cells; in the data active = activation above about 50%; inconclusive = mostly about 30% to 49%
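Readout is EGFP and DsRed signal by fluorescent plate cytometry after 18 h at 37 degrees C. Transgenic mouse T cells (750/well) received compound for 60 min before bead stimulation (anti-CD3, anti-CD4, anti-CD28); memory T cells served as non-tolerant control.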
BRCA1 expr act: BRCA1 expression activation. Potency, µM (highest dose often 46.1 µM), most hits filed as activators. 380,000 tested, 1.1% active. MCF7-BRCA1-FFLuc reporter, luminescence, 48 h; response scale: scaled: vehicle 0%, 10 µM genistein 100%. AID 624202; also: nearly all actives have a fitted effect of over 80% in size
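Using MCF7 cells harboring a BRCA1 firefly luciferase reporter, plated 2 h before compound pinning, the screen measured luminescence after 48 h incubation. Responses were normalized to DMSO and 10 microM genistein, then fitted for concentration-effect.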
uPA generation: cell surface uPA generation inhibition. cell surface uPA generation assay, qHTS. Potency, µM (doses to about 38.3 µM), actives largely listed as inhibitors. 330,000 tested, 0.31% active. AID 540303; active = well fitted inhibition curve with a large enough effect; inconclusive = small, poorly fitted or top-dose-only effect; inactive = no such curve, though single readings can be large or run the other way; tested in mouse RAW 264.7 cells; also: nearly all actives have a fitted effect of over 55% in size
TCR act: activators of T cell receptors | 330,000 tested, under 10 active | Potency, µM (titrated, usually from 9.22 µM), hits mostly activators | primary human leukocytes, anti-CD3, IL-2 HTRF, 48 h | AID 504894
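Primary human leukocytes were stimulated with a-CD3 beads plus compounds for 48 hr without co-stimulation; secreted IL-2 was quantified by HTRF using a-IL-2-K (europium cryptate) and a-IL-2-d2, excited at 320nm with acceptor emission read at 665nm.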
Large screens that a line does not name were inactive. Unless noted, calls follow the shape of the dose curve; as a rule, active = well fitted curve in the direction sought with a large enough effect; inconclusive = small, poorly fitted or top-dose-only effect, or another doubt; inactive = no such curve, though single readings can be large; an effect the other way counts as inactive or inconclusive.

CN1CC=C(/C=C/c2ccc(-c3ccccc3)cc2)CC1	BRCA1 expr act 8.9µM, uPA generation inconclusive
Fc1ccccc1CSc1ncnc2c1ncn2C1CCCO1 (stereo unspecified)	BRCA1 expr act 3.5µM (no result: p53 reactivator)
CCCC[C@@H](CNC)NC[C@H](Cc1ccc(O)cc1)NCCc1ccc(OCC)cc1	uPA generation inconclusive
O=C(C1CCCN(S(=O)(=O)c2ccc(F)cc2)C1)N1CCOCC1 (stereo unspecified)	BRCA1 expr act inconclusive (no result: p53 reactivator)
COCC1CCCN(C(=O)c2cc(COc3ccc4ncccc4c3)on2)C1 (stereo unspecified)	uPA generation inconclusive
O=Cc1cc(OCc2ccccc2)ccc1[B-](F)(F)F	uPA generation inconclusive (no result: p53 reactivator)
CCN(CC)c1ccc(/C=N/c2sc3c(c2C#N)C2CCN3CC2)c(O)c1	IL2 activator 53
NC(N)=N/N=C/c1ccc(N2CCOCC2)cc1	uPA generation 7.9µM
C[n+]1c2ccccc2nc2ccc(NCCO)cc21	none
O=C(Nc1ccc(Br)cc1C(=O)O)c1ccc2c(c1)C(=O)N(Cc1ccccc1)C2=O	p53 reactivator inconclusive (no result: TCR act)
COc1ccc([C@@]2(C(C)C)ON(c3ccccc3C(F)(F)F)C2=O)cc1	uPA generation inconclusive
COc1ccc(-n2nc(C(=O)NCC(=O)N3CCC4(CC3)OCCO4)c3ccccc3c2=O)cc1OC	p53 reactivator inconclusive, BRCA1 expr act 10µM
C[C@H]1CCC/C=C/C2C[C@H](O)CC2[C@H](O)/C=C/C(=O)O1 (stereo partly specified)	BRCA1 expr act inconclusive, uPA generation 0.32µM
COc1ccc(/C=C/C2=CCN(C)CC2)cc1	BRCA1 expr act inconclusive
CC(C)c1oc(=O)cc2c1[C@@H](O)[C@H]1OC(=O)[C@@]3(C)C[C@@H](O)[C@@H](O)[C@@]2(C)C13 (stereo partly specified)	uPA generation 2.2µM
CNc1ccc2nc3ccccc3[n+](C)c2c1	uPA generation 4.5µM
O=C(CSc1nnc(NC(=O)c2ccccc2F)s1)NCc1ccc(F)cc1	p53 reactivator inconclusive, BRCA1 expr act 5µM
CC(Cc1ccccc1)/[N+]([O-])=C\c1ccc(C(F)(F)F)cc1 (stereo unspecified)	p53 reactivator inconclusive, BRCA1 expr act 10µM
CC(C)N(C(=O)CCl)c1ccccc1	uPA generation 6.3µM (no result: p53 reactivator)
CCO[C@@H]1OC(C(=O)NCc2ccccc2)=C[C@H](c2csc3ccccc23)[C@H]1CCCO	uPA generation inconclusive
Cc1cc(NC(=O)c2cccc(Br)c2)n[nH]1	p53 reactivator inconclusive, BRCA1 expr act 11µM, uPA generation inconclusive
CN(C)c1ccc(/C=C(\Cl)c2nc3ccccc3s2)cc1	uPA generation 10µM
COc1ccccc1C1c2[nH]c3ccccc3c2C[C@H]2C(=O)N(C3CCN(Cc4ccccc4)CC3)CC(=O)N12 (stereo partly specified)	uPA generation inconclusive
O=[N+]([O-])c1ccc(Cl)c([N+](=O)[O-])c1	uPA generation 1.3µM
CCSc1nnc(NC(=O)c2cccn(Cc3ccccc3Cl)c2=O)s1	none (no result: p53 reactivator, IL2 activator, uPA generation, TCR act)
O=[N+]([O-])c1ccc(O)c([N+](=O)[O-])c1	none (no result: p53 reactivator)
O=C1NC(=O)N(c2ccccc2)C(=O)/C1=C/C=C/c1ccco1	uPA generation 10µM
Cc1ccc(NC(=O)c2ccc(S(=O)(=O)N(C)c3ccccc3)cc2)cc1S(=O)(=O)N1CCOCC1	uPA generation inconclusive (no result: p53 reactivator)
O=C(NCCc1ccccc1)[C@@H]1CC=C[C@@H]2CCN(Cc3ccc(Cl)c(Cl)c3)C(=O)[C@@H]21	uPA generation inconclusive (no result: p53 reactivator)
O=C(CNC(=O)c1cccc(Cl)c1)Nc1ccc(Br)cc1C(=O)c1ccccc1	none
C=CCC[C@H](Cc1ccc(F)cc1)C(=O)OC[C@@H](Cc1c[nH]c2ccccc12)NC(=O)[C@@H](CC=C)CC(=O)N(CCO)Cc1ccccc1	none
CC(C)c1oc(=O)cc2c1[C@@H](O)[C@H]1OC(=O)[C@@]3(C)CC[C@@H](O)[C@@]2(C)C13 (stereo partly specified)	uPA generation inconclusive
O=C(c1cc(-c2ccccc2)on1)N1CCC2(CC1)OCCO2	none (no result: IL2 activator, BRCA1 expr act, uPA generation, TCR act)
